Measurements published in PubChem BioAssay AID1053143 (Broad Institute, 2014).
Out of some 3,400 compounds screened, about 120 (3.5%) were called active. Only a sample is shown. Results with a measured potency or affinity are listed apart. Unmarked numbers belong to inactive results. No rule for the calls is given here.

assay: HepG2 cell cytotoxicity, dose response, cytotoxicity control, ATP luminescence, cherry-pick, activator set 2 (AID 1053143); settings: HepG2 viability, CellTiter-Glo ATP luminescence, 72 h; series mostly up to 26 µM; activity change, negative = cytotoxicity: at the top concentration

Row | SMILES | activity change, negative = cytotoxicity
1 | COC(=O)CSC(C(=O)Nc1ccc(C)c(C)c1)c1ccccc1 (configuration not stated) | -18%
2 | CCCc1nc2c3ccccc3ccn2c1Cc1ccccc1 | -13.7%
3 | COc1ccc2[nH]c3c(=O)n(CCc4ccccc4)cnc3c2c1 | -10.2%
4 | Nc1ccc(C(=O)OCCc2ccccc2)cc1 | -19%
5 | O=C(Nc1ccc(Cl)cn1)c1ccc2nccnc2c1 | -14.3%
6 | O=C(Nc1ccc(Cl)cn1)c1ccccc1F | -11.4%
7 | OCC1OC(n2ccc3c(SCc4ccccc4)ncnc32)C(O)C1O (configuration not stated) | -7.9% [at 6 µM]
8 | Cc1cc(N2CCOCC2)nc2cc(O)ccc12 | 1.65%
9 | O=C1c2ccccc2NC(c2ccc(-c3cccs3)o2)N1O (configuration not stated) | -8.51%
10 | c1cnc(SCCCOc2ccc3ccccc3c2)nc1 | -7.21%
11 | Cc1ccc(NC(=O)CCC(=O)c2cccs2)cc1 | 0.275%
12 | C=CCNc1nc(-c2ccc3c(c2)OCCO3)cs1 | -18.3%
13 | O=c1oc(CCCO)cc2ccc(/C=C/c3cccc([N+](=O)[O-])c3)cc12 | 9.18%
14 | CN1CCCN(C(=O)c2cc(-c3cccc4ccccc34)nc3ccccc23)CC1 | -16.5%
15 | CC(C)c1cc(C(=O)NCCc2ccccc2)no1 | -19.3%
16 | O=C(Nc1ccc(F)c(Cl)c1)c1cc(-c2ccco2)on1 | 15.2%
17 | COc1ccc(NC(=O)c2cc(-c3ccco3)on2)cc1 | 2.5%
18 | O=C(Nc1cccnc1Cl)c1cc(-c2ccco2)on1 | 5.57%
19 | COc1ccc2cc(-c3ccccc3)c(=O)oc2c1 | -12.2%
20 | Cc1ccc(C)c(OCc2cc(C(=O)N3CC[C@H](O)C3)no2)c1 | -11.7%
21 | COC(=O)C1=C(N)Oc2c(oc(CO)cc2=O)C1c1ccc(F)cc1 (configuration not stated) | -12.3%

Row | SMILES | activity change, negative = cytotoxicity
22 | Fc1ccc(SCCc2ccccn2)cc1 | -10.7%
23 | CCOC(=O)C1CCN(C(=O)C(CC)c2ccccc2)CC1 (configuration not stated) | 0.165%
24 | CCOC(=O)C1CCN(C(=O)/C=C/c2ccccc2)CC1 | -14.5%
25 | Cc1ccc(C(=O)Nc2cccc(-c3ccc(N4CCOCC4)nn3)c2)cc1 | -19.4% [at 12 µM]
26 | O=C(Nc1cccc(-c2ccc(N3CCOCC3)nn2)c1)c1cccc(Cl)c1 | -6.34%
27 | Fc1ccc(/C=C/c2nnc(-c3cccs3)o2)cc1 | -11.6%
28 | O=C(C=NNc1ccccc1)c1ccccc1 | -23.1%
29 | CCC(C)C(=O)Nc1nnc(-c2cccs2)s1 (configuration not stated) | 22.8%
30 | O=C(Nc1ccc(Cl)cc1Cl)c1ccc2c(c1)OCCO2 | 0.31%
31 | O=C(Nc1cccnc1)c1ccc(Oc2ccccc2)cc1 | -11.8%
32 | NC(=O)c1ccccc1NC(=O)c1ccc2c(c1)OCO2 | -17%
33 | O=C(Nc1cccnc1Cl)c1cc2ccccc2o1 | -5.8%
34 | O=C(Nc1ncccc1Cl)c1cc2ccccc2o1 | -1.87%
35 | O=C(Nc1cccc([N+](=O)[O-])c1)c1ccc2c(c1)OCCO2 | 32.1% [at 12 µM]
36 | O=C(Nc1ccccc1F)c1ccc2c(c1)OCO2 | -28%
37 | O=C(Nc1ncccc1O)c1ccc2ccccc2c1 | -15.9%
38 | CC(=O)Oc1ccc(Oc2ccc(-c3noc(C)n3)cc2)cc1 | -9.53%
39 | CSc1nnc(NC(=O)c2ccc(S(=O)(=O)N(C)C)cc2)s1 | -1.21%
40 | CN(C)c1ccc(-c2nnc(-c3cccs3)o2)cc1 | -9.57%
41 | CCN(CC)C(=O)C1CCN(Cc2cn(C)nc2-c2ccc(Oc3ccccc3)cc2)CC1 | 4.7%
42 | COc1ccc(-c2[nH]ncc2CNC(C)c2ccccc2Cl)cc1F (configuration not stated) | -10.5%

Row | SMILES | activity change, negative = cytotoxicity
43 | O=C(O)c1ccccc1-c1ccccc1C(=O)NNc1ccccc1 | -11.9%
44 | O=C(N/N=C/c1ccc(N2CCOCC2)cc1)c1ccccn1 | -21.9%
45 | O=C(COC(=O)c1ccc(F)c(S(=O)(=O)N2CCCCC2)c1)NCc1ccc(F)cc1 | 13.5%
46 | Oc1ccc(-c2csc(Nc3ccc4c(c3)OCO4)n2)c(O)c1 | -4.71%
47 | Oc1ccc(-c2csc(Nc3ncccn3)n2)c(O)c1 | 0.686%
48 | O=C(/C=C\Nc1ccc2c(c1)OCO2)c1ccc2c(c1)OCO2 | -15.2%
49 | Fc1ccccc1-c1nc(-c2ccncc2)no1 | -9.69%
50 | Fc1ccccc1-c1nc(-c2ccccc2)no1 | -10.7%
51 | S=C(c1ccc(-c2cccc(Cl)c2)o1)N1CCCCC1 | -11.6%
52 | COc1ccc(/C=C/C(=O)c2ccc[nH]2)cc1OC | -6.18%
53 | Cc1ccc(Cc2c(-c3cccc(Cl)c3)nc3ccc(Br)cn23)cc1 | 2.45%
54 | COc1ccc(C2=NN(C(=O)c3ccccc3C(=O)O)C(c3ccccc3O)C2)cc1 (configuration not stated) | 3.34%
55 | CC(=O)N1N=C(c2ccccc2)CC1c1cn(C)c2ccccc12 (configuration not stated) | 38.2%
56 | O=c1oc2ccccc2cc1-c1nnc(NCc2ccco2)s1 | -16.9%
57 | Cc1cc(OCc2cc(C(=O)N(C)C3CCOC3)no2)cc(C)c1Cl (configuration not stated) | -9.61%
58 | Nc1c(C(=O)Nc2ccc3c(c2)OCCO3)nnn1Cc1cccc(Cl)c1 | -26.3%
59 | C(/CCc1ccccc1)=N\Nc1nc2ccccc2[nH]1 | 0.412%
60 | Oc1ccc(Br)cc1-c1cc(-c2ccccc2F)[nH]n1 | -27.4%
61 | Cc1ccccc1-c1cc(-c2ccccc2O)n[nH]1 | 3.4% [at 12 µM]
62 | Oc1ccccc1-c1cc(-c2ccc(F)cc2)n[nH]1 | -34.5%
